Reference: PubChem BioAssay AID1376 (SRMLSC, 2008)
Where “and” joins values, the source holds several entries; their conditions need not be identical. Identical values can stand only once. The campaign covered roughly 220,000 compounds. About 530 (0.24%) were called active. Rule as the data show it: active = inhibition above about 13%; inconclusive = no clear call, values can overlap the other calls; inactive = below that. This excerpt belongs to a sample that is enriched for actives. Results with a measured potency or affinity are listed apart. Where a structure was tested more than once in an assay, its records may differ in their call.

The molecules below were run against Bifunctional protein GlmU (Mycobacterium tuberculosis (strain ATCC 25618 / H37Rv)) (UniProt P9WMN3) (assay: inhibition of mycobacterial GlmU enzyme – biochemical, glucosamine-1-phosphate acetyltransferase (AID 1376;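 also: 0% = complete reaction with vehicle and 100% = reaction without substrate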)). Conditions: M. tuberculosis GlmU acetyltransferase enzyme assay; stronger effect = higher value;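 tested at 30 µM in the primary screen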.
Chain of Bifunctional protein GlmU (Mycobacterium tuberculosis (strain ATCC 25618 / H37Rv)) (P9WMN3 whole entry, looked up): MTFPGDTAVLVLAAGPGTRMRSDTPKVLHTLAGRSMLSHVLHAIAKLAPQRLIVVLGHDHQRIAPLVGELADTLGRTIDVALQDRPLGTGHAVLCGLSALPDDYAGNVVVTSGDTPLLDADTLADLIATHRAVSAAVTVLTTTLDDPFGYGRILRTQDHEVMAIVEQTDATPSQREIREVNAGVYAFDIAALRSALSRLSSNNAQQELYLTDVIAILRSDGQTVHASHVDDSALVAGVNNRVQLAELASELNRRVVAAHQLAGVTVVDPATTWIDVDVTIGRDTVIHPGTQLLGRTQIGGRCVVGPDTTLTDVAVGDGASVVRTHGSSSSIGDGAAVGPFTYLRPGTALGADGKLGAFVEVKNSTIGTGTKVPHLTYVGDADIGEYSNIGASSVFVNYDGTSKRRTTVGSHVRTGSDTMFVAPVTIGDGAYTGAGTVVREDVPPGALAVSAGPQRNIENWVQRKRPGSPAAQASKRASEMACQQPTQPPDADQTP

Row | SMILES | inhibition
1 | O=C1NC(=S)N(Cc2ccco2)C(=O)/C1=C\c1cccs1 | 96% (active)
2 | O=C(OCC1O[C@@H](OC(=O)c2cc(O)c(O)c(O)c2)[C@@H](OC(=O)c2cc(O)c(O)c(O)c2)[C@@H](OC(=O)c2cc(O)c(O)c(O)c2)[C@@H]1OC(=O)c1cc(O)c(O)c(O)c1)c1cc(O)c(O)c(O)c1 (some centres undefined) | 7.78% (inactive)
3 | CCCn1c(SCc2ccon2)nc2ccccc2c1=O | 1.08% (inactive)
4 | Cc1ccc2c(c1)C1C=CCC1C(C(=O)NCCCN1CCOCC1)N2 (centres undefined) | 3.8% (inactive)
5 | CCOc1cccc(C(=O)N(Cc2ccc(F)cc2)C2CCS(=O)(=O)C2)c1 (centres undefined) | 3.65% (inactive)
6 | Cc1ccc(C(=O)OC2OC(=O)C(Cl)=C2N2CCOCC2)cc1 (centres undefined) | 7.25% (inactive)
7 | Cc1cccc(-c2nc3c(c(SCC(N)=O)n2)CCCC3)c1 | 14.5% (active)
8 | COC(=O)c1nnn(-c2nc(N3CCOCC3)nc(N3CCOCC3)n2)c1C | 0.09% (inactive)
9 | c1ccc(-n2nnc(-c3cccnc3)n2)cc1 | 1.76% (inactive)
10 | COc1ccc(C2(C)NC(=O)N(CC(=O)NCCC3=CCCCC3)C2=O)cc1OC (centres undefined) | -7.87% (inactive)
11 | O=C(NC12CC3CC(CC(C3)C1)C2)c1ccccc1 | -3.83% (inactive)
12 | O=C(O)c1cccc(NC(CNS(=O)(=O)c2ccc(Cl)cc2)c2ccccc2)c1 (centres undefined) | 3.6% (inactive)
13 | O=C(O)c1ccc(NS(=O)(=O)c2ccc3c(c2)C2C=CCC2C(c2ccccc2F)N3)cc1 (centres undefined) | 25.9% (inactive)
14 | CC(C)N1CCc2c(sc(NC(=O)c3nc4ccccc4s3)c2C(N)=O)C1 | 13.7% (active)
15 | Cc1ccc(NC(=O)Cc2sc(C)nc2-c2ccc(C)cc2)cc1 | -0.58% (inactive)
16 | Cc1cccc2cc3c(NC(=O)CC(C)C)nn(C)c3nc12 | 0.35% (inactive)
17 | COc1ccc(OCc2nnc(SCC(=O)NNC(=O)c3ccc(C)cc3)n2C)cc1 | 0.34% (inactive)
18 | O=C(CS(=O)(=O)Cc1ccccc1)Nc1ccccc1Cl | -1.63% (inactive)
19 | CC(=O)CC(c1ccc([N+](=O)[O-])cc1)c1c(O)c2ccccc2oc1=O (centres undefined) | 1.67% (inactive)
20 | COc1ccc(/C=N/n2c(-c3n[nH]c4c3CCC4)n[nH]c2=S)cc1OC | 14.3% (active)
21 | CCOC(=O)Cn1c(-c2ccccc2)ccc(C#N)c1=O | -5.69% (inactive)
22 | O=C(Nc1cccc([N+](=O)[O-])c1)c1ccccc1 | -2.61% (inactive)
23 | Cn1nc(-c2ccccc2)c(C(=O)NC(C(=O)O)c2ccccc2)c1Cl (centres undefined) | 1.91% (inactive)
24 | Cc1cc(Cc2ccc(N)c(C)c2)ccc1N | -3.87% (inactive)

Row | SMILES | inhibition
25 | Cn1c2ccccc2c2cc(C(=O)N3CCN(CCO)CC3)sc21 | 12.8% (active)
26 | Cc1cccc(N=C2NC(=O)/C(=C/C=C/c3ccco3)S2)c1C | -4.23% (inactive)
27 | CCOC(=O)C1=C(C)N=C2SC(C)C(=O)N2C1c1ccc(OC(C)=O)c(OC)c1 (centres undefined) | 5.74% (inactive)
28 | O=C(O)CC(C(=O)O)N1C(=O)/C(=C/C=C/c2ccco2)SC1=S (centres undefined) | 17.9% (active)
29 | O=C(O)c1ccc2c(c1)C(=O)/C(=C\c1ccco1)C2=O | 17.2% (active)
30 | Brc1ccc(CSc2ccc3nnc(-c4ccccn4)n3n2)cc1 | -0.66% (inactive)
31 | O=c1c(C(c2ccccc2)c2c(O)nc3n(c2=O)CCS3)c(O)nc2n1CCS2 | 3.94% (inactive)
32 | Cc1nc2cccc(C(=O)NC3CCCCC3)c2o1 | 14.4% (active)
33 | Cc1cc(C=C2C(=O)c3ccccc3C2=O)c(C)n1-c1cccc(C(=O)O)c1 | 7.28% (inactive)
34 | OCCC1CN(CC(c2ccccc2)c2ccccc2)CCN1C1CCCC1 (centres undefined) | -0.28% (inactive)
35 | CN1CCc2nc(SCc3ccccc3Br)c(C#N)cc2C1 | -4.18% (inactive)
36 | CC1Oc2cc3c(-c4c(O)cc(O)c5c(O)c6c(cc45)OC(C)C(C)C6=O)c(O)cc(O)c3c(O)c2C(=O)C1C (centres undefined) | 16.3% (active) and 8.27% (inactive)
37 | CS(=O)(=O)N1CCC(C(=O)N2CCN(Cc3ccccc3)CC2)CC1 | 0.44% (inactive)
38 | CCOC(=O)C1CCCN(CC(=O)Nc2c(F)c(F)c(F)c(F)c2F)C1 (centres undefined) | 0.78% (inactive)
39 | CC(=O)Nc1ccc(/C(C)=N/NC(=O)c2ccncc2)cc1 | 1.93% (inactive)
40 | O=C(O)C1Nc2c(O)cccc2C2C=CCC12 (centres undefined) | 33.7% (active)
41 | O=C1c2ccccc2S(=O)(=O)c2cc(C(=O)N3CCN(C(=O)c4ccccc4)CC3)ccc21 | -2.8% (inactive)
42 | CCN1CCN(c2cc3c(nn2)Oc2ccccc2N3C)CC1 | 0.59% (inactive)
43 | COc1cccc(/C=N/n2c(-c3ccco3)nc3ccccc3c2=O)c1 | 12.8% (active)
44 | O=C(O)C1C2C=CC(C3CC23)C1C(=O)O (centres undefined) | 1.12% (inactive)
45 | COc1ccc(N=C2NC(=O)/C(=C\C=C\c3ccco3)S2)cc1 | 8.93% (inactive)
46 | N#C/C(=C\c1ccc[nH]1)C(=O)NCC1CCCO1 (centres undefined) | 2.87% (inactive)
47 | O=C(CSc1nnnn1-c1ccc(O)cc1)c1cc2ccccc2o1 | -1.55% (inactive)
48 | Cc1cc(C)n(-c2nc(C)nc(NCc3ccccc3)n2)n1 | -4.13% (inactive)

Row | SMILES | inhibition
49 | O=C/C(=C\Nc1ccc(Cl)cn1)c1nc2ccccc2o1 | 0.28% (inactive)
50 | COc1cccc(C2=NN(C(=O)c3ccco3)C(O)(C(F)(F)F)C2)c1 (centres undefined) | 3.28% (inactive)
51 | Cc1ccc(-c2nc(SCC(=O)NCC3CCCO3)c(-c3ccc(C)cc3)[nH]2)cc1 (centres undefined) | -0.94% (inactive)
52 | N#Cc1c2c(c(NCCCN3CCOCC3)n3c1nc1ccccc13)CCC2 | 13.8% (active)
53 | CCCc1c(C)c(C#N)c2nc3ccccc3n2c1NCCCN1CCOCC1 | 11.7% (inactive)
54 | O=C1c2cccc([N+](=O)[O-])c2C(=O)N1c1ccccc1 | 1.03% (inactive)
55 | COc1cccc(NS(=O)(=O)c2ccc3c(c2)C2C=CCC2C(c2ccc(C(=O)O)cc2)N3)c1 (centres undefined) | 13.1% (active)
56 | CCCCNc1ccc(C(=O)O)cc1 | -0.8% (inactive)
57 | COc1ccc(Nc2nnc(SCc3cc([N+](=O)[O-])cc4c3OCOC4)s2)cc1 | -5.67% (inactive)
58 | Cc1nc2cccc(C(=O)NCc3ccccc3)c2o1 | -4.24% (inactive)
59 | Cc1cc([N+](=O)[O-])ccc1N=Nc1c(N)[nH]n(-c2ccccc2)c1=O | -3.05% (inactive)
60 | CC(C)N1CCC(N2CCN(Cc3ccc4nsnc4c3)CC2CCO)CC1 (centres undefined) | -6.91% (inactive)
61 | COc1ccc(C2CC(c3ccccc3)=NN2C(=O)c2cccs2)cc1 (centres undefined) | 0.55% (inactive)
62 | COc1ccc2nc(NS(=O)(=O)c3ccc(NC(C)=O)cc3)sc2c1 | 4.76% (inactive)
63 | CC(C)(C)OC(=O)N/N=C\c1ccc[nH]1 | -8.2% (inactive)
64 | CCOc1nc2c(c(=O)n(C)c(=O)n2C)n1Cc1ccccc1Cl | 1.39% (inactive)
65 | Cc1cccc(NC(=O)CN2C(=O)S/C(=C\c3ccc(O)c([N+](=O)[O-])c3)C2=O)c1 | 3.95% (inactive)
66 | COc1cc(OC)cc(C(=O)O/N=C(\N)c2ccccn2)c1 | -3.71% (inactive)
67 | C/C=C1/CN2[C@@H]3C4CO[C@@H]3c3c([nH]c5cc(OC)ccc35)[C@@H]2CC14 (some centres undefined) | 4.24% (inactive)
68 | COc1cc(C(=O)O)ccc1Cl | 1.44% (inactive)
69 | CCCCN(C)CCC(=O)Nc1ccc(F)c(F)c1 | 0.07% (inactive)
70 | NC(=O)C1(N2CCCCC2)CCN(C(=S)Nc2cc(F)cc(F)c2)CC1 | 3.46% (inactive)
71 | Cc1ccc(-c2cc(O)cc3sc(=O)oc23)cc1C | -5.89% (inactive)
72 | CCn1c(Cl)c(C=O)s/c1=N\S(=O)(=O)c1ccccc1 | 5.14% (inactive)

Row | SMILES | inhibition
73 | Cc1cccc(C(=O)NC(Oc2ccccc2)C(Cl)(Cl)Cl)c1 (centres undefined) | 0.69% (inactive)
74 | O=C(O)c1cc(-c2ccc(/C=C3\NC(=O)N(c4ccc(Cl)cc4)C3=O)o2)ccc1Cl | 27% (active)
75 | COc1ccc2nc(C)cc(SCC(=O)OC(C)C)c2c1 | -3.07% (inactive)
76 | O=C1N[C@@H](Cc2ccccc2)C(=O)N2[C@@H]1C[C@@]1(Br)c3ccccc3N(S(=O)(=O)c3ccccc3)[C@@H]21 | 3.3% (inactive)
77 | COc1ccc(C(=O)N/N=C(\C)c2ccc3c(c2)C2C=CCC2C(c2ccccc2)N3)cc1 (centres undefined) | 7.99% (inactive)
78 | Nc1cc2nc3ccccc3nc2cc1N | 1.38% (inactive)
79 | Nc1c(C(=O)c2ccc(F)cc2)oc2ccccc12 | 1.74% (inactive)
80 | O=C(Nc1ccccc1N1CCOCC1)c1ccc(Cl)c(S(=O)(=O)NCc2ccco2)c1 | 0.84% (inactive)
81 | CCOc1ccccc1N1CSC2=C(C#N)C(c3c(OC)ccc4ccccc34)CC(=O)N2C1 (centres undefined) | 3.43% (inactive)
82 | O=C(OCC(=O)N1CCN(C(=O)c2ccco2)CC1)c1cn(-c2ccccc2)nc1-c1ccccc1 | 9.88% (inactive)
83 | Cc1cccc(N2CCN(C(=O)N3CCCCC3)CC2)c1C | 4.08% (inactive)
84 | CC12CCC(C(=O)NC(c3ccccc3)c3ccccc3)(OC1=O)C2(C)C (centres undefined) | 13.4% (active)
85 | C/C=C(\C)CN1CCN(c2cc(C)ccc2C)CC1 | -5.99% (inactive)
86 | CCn1c2ccc(Cl)cc2c2nc3ccccc3nc21 | 2.14% (inactive)
87 | COc1ccc(C(=O)Nc2ccc(N3CCCC3)cc2)cc1 | 13.4% (active)
88 | CCNC(=O)Oc1ccc[nH]c1=O | 6.02% (inactive)
89 | CCn1c(C)nc2cc(C(=O)N/N=C/c3ccc(O)c(O)c3O)ccc21 | 12.9% (active)
90 | C(=N\Nc1ncnc2ccccc12)/c1ccccc1 | 4.18% (inactive)
91 | CS(=O)(=O)c1nsc2nc(=O)c(/C=C3\C=Nc4ccccc43)c(N)n12 | 9.05% (inactive)
92 | COc1ccc2nc3sc(C(=O)NCCN4CCc5ccccc5C4)cc3cc2c1 | 15% (active)
93 | CNC(=S)N1CCN(C(=O)c2ccco2)CC1 | 2.06% (inactive)
94 | CC(O)CCC(=O)NNC(=S)Nc1ccccc1 (centres undefined) | 2.51% (inactive)
